PostGolgi ctrl: growth of the yeast control strain, post-Golgi counter-screen; efflux-deficient yeast background strain, growth absorbance A615, 16 h; inhibition, % at 10 µM; hit rate 5% among 98,000; AID 738
Pyk2 oligo antag: antagonists of human Pyk2 oligomerization; Q14289; Q293 cells, Pyk2 FERM NanoBiT luminescence; hits give low values; z-score (the deposit names both 25 µM and 10 µM); hit rate 0.83% among 99,000;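 active means Z-score of -3 or lower, scaled per plate to the spread of control and sample wells; inactive means z-score above -3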;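 further: negative z-score means lost luminescence so less FERM oligomerization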
PostGolgi yeast: growth inhibition of a yeast mutant, post-Golgi transport screen | post-Golgi transport phenotypic cell assay | inhibition, % at 10 µM | AID 739 | hit rate 0.9% among 98,000;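 further: yeast cells grown in 1536-well plates; yeast grown about 18 h at 30C before absorbance read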
Cav3 T inh: human Cav3.2 channel inhibition, primary screen | B-score at 10 µM | Cav3.2-expressing cells, Fluo-4 calcium fluorescence FDSS; hits give low values | O95180 | AID 449739 | hit rate 4% among 100,000;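 active means single-dose well whose peak fluorescence ratio is a statistical outlier from its plate by either plate-standardised score or position-corrected B-score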
* = called active by the depositor; / = not tested or not shown. A selection: hits, their analogues and other compounds. The true share with any hit is near 8%. Unless noted, no stated cut-off is given here; in the data, active means inhibition above about 30%; inactive means the rest.

SMILES	PostGolgi ctrl	Pyk2 oligo antag	PostGolgi yeast	Cav3 T inh
CC(C)Cc1nc(N2CCN(C(=O)c3ccco3)CC2)c(C#N)c2c1CCC2	14	0.24	1	-7.9*
Cc1c(OCc2nn[nH]n2)ccc2c(-c3ccccc3)cc(=O)oc12	1	-0.78	2	/
CC(C)c1ccc(NC2(C#N)C(=O)Nc3ccccc32)cc1 (configuration not stated)	7	1	-7	/
Cn1c(=O)c2c(nc(CN3CCN(c4cccc(Cl)c4)CC3)n2CCc2ccccc2)n(C)c1=O	/	-0.32	/	-2.4
Cc1c(Cl)cccc1N(CC(=O)NC1CCCCC1)S(C)(=O)=O	13	-0.85	0	-0.37
O=[N+]([O-])c1cc(-c2nnc(C34CC5CC(CC(C5)C3)C4)o2)cc([N+](=O)[O-])c1	47*	-1.4	7	/
Cc1ccc(NN2C(=O)C=C(c3ccc(Cl)cc3)C2=O)cc1	99*	-0.33	106*	0.64
O=C(NCc1ccc(C(F)(F)F)cc1)C1CC(c2cccc(F)c2)=NO1 (configuration not stated)	/	/	/	-2.7*
Cc1ccccc1NC(=O)CSc1nc(N)c(C#N)c(-c2cccs2)c1C#N	-1	-3.7*	-7	0.51
CC(=O)c1ccc(Nc2nc(NCCO)nc(OC(C(F)(F)F)C(F)(F)F)n2)cc1	/	-3.3*	/	-0.003
O=S(=O)(Nc1cccnc1)c1ccc(Cl)cc1	8	0.6	-1	0.21
CC(C)N(Cc1nc(-c2ccc(Cl)cc2)no1)C(=O)/C=C/c1ccccc1	/	-0.44	/	/
COc1cc(C)c(C(C)C)cc1S(=O)(=O)n1cnc(C)c1	13	/	9	-4.8*
[O-]/[N+](=C/c1ccc(F)cc1)c1ccccc1	33*	-0.12	10	0.49
COCCN1CCN(c2c3c(nc4cc(-c5cccc(F)c5)nn24)CCC3)CC1	/	0.04	/	0.27
O=C(Cc1ccccc1)NCC1CCCO1 (configuration not stated)	0	0.13	0	0.91
O=C1CCCC2=C1C(c1ccco1)Nc1ccc(C(=O)c3ccccc3)cc1N2 (configuration not stated)	4	-0.87	-5	-3.6*
COc1cccc(OCCOc2ccccc2OC(C)C)c1	-1	0.35	0	-1.7
CN(Cc1ccccc1)Cc1nc2c(c(=O)n(C)c(=O)n2C)n1Cc1ccc(Cl)cc1	31*	-1.1	1	/
Cn1c(=O)c2[nH]c(CCCC(=O)O)nc2n(Cc2ccccc2)c1=S	/	/	/	0.56
CCC(=O)NCCc1nc2ccccc2n1Cc1ccc(C)cc1	-1	1.6	-9	/
COc1ccc(Cl)cc1NC(=O)CN(C(=O)c1ccco1)C1CCCCC1	41*	-1.5	-1	/
CC1CCC(C(C)C)C(OC(=O)CSc2nnc(N)s2)C1 (configuration not stated)	32*	-0.6	4	-4.8*
O=C(CSc1ccc(Cl)cc1)N1CCN(c2ncc(C(F)(F)F)cc2Cl)CC1	18	-0.01	0	-3.8*
CCc1ccc2c(Cl)c(C(=O)N/N=C/c3c[nH]c4ccccc34)sc2c1	42*	0.23	1	-1
SMILES	PostGolgi ctrl	Pyk2 oligo antag	PostGolgi yeast	Cav3 T inh
COC(=O)c1cc(NC(=O)N2c3ccccc3Sc3ccccc32)cc(C(=O)OC)c1	4	-0.51	0	-1.3
c1cnc2ccc(C(c3nnnn3C3CCCCC3)N3CCCCC3)cc2c1 (configuration not stated)	/	-1.1	/	-4.7*
CCN(CC)c1nc(-c2cccc(OC)c2O)nc2ccccc12	32*	-1.8	-3	1.2
C=CCn1c(CNc2ccccc2)nnc1SCC(=O)N/N=C/c1ccccc1O	3	1	-2	-3.2
CCc1ccc(/C=N/NC(=O)c2cc(C3CC3)nc3ccccc23)s1	32*	-1.5	11	-1.1
COC(=O)C1N[C@@H]([C@@H](NC(=O)COc2ccccc2)C(=O)NC2CC2)SC1(C)C (some centres not stated)	/	/	/	1
CCN1C(=O)CC(C(=O)O)SC1=Nc1ccc(OC)cc1 (configuration not stated)	14	-0.17	0	-0.17
COc1ccc(OC)c(C(c2nnnn2C2CCCC2)N2CCN(c3ccccc3)CC2)c1 (configuration not stated)	17	-3.5*	-2	/
Clc1ccc(C2[C@H]3CN(Cc4cccnc4)[C@H](c4ccccc4)C34CC2(c2cccnc2)C4)cn1 (some centres not stated)	/	/	/	0.093
Cc1ccc(C)c(OCCCC(=O)Nc2nccs2)c1	18	1.1	6	-4.6*
Cc1nn2c(N3CCN(c4ccccn4)CC3)cc(C(C)C)nc2c1-c1ccccc1	99*	-1.1	41*	-3.2
CCCCN1CCc2c1nc1ccc(Br)cc1c2N	2	1.8	4	-1.3
O=C1CN(Cc2ccccc2)C(=NCc2ccco2)S1	18	0.42	7	-0.27
Cc1ccc(N2C(N)=C(C#N)C3(C(=O)N(C)c4ccccc43)C3=C2CC(C)(C)CC3=O)cc1Cl (configuration not stated)	-2	1.3	-6	1

High-throughput results deposited in PubChem by several laboratories.
